The results in this text go back to ChEMBL document CHEMBL1961873, “Compounds: GSK PKIS; Assays: Nanosyn kinase panel” (2012).

The target in test [1] is T1, Inhibitor of nuclear factor kappa-B kinase subunit epsilon (Homo sapiens) (UniProt Q14164).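 Also: reported values are averaged percent inhibition figures against human IKKε.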
T1 sequence (whole entry): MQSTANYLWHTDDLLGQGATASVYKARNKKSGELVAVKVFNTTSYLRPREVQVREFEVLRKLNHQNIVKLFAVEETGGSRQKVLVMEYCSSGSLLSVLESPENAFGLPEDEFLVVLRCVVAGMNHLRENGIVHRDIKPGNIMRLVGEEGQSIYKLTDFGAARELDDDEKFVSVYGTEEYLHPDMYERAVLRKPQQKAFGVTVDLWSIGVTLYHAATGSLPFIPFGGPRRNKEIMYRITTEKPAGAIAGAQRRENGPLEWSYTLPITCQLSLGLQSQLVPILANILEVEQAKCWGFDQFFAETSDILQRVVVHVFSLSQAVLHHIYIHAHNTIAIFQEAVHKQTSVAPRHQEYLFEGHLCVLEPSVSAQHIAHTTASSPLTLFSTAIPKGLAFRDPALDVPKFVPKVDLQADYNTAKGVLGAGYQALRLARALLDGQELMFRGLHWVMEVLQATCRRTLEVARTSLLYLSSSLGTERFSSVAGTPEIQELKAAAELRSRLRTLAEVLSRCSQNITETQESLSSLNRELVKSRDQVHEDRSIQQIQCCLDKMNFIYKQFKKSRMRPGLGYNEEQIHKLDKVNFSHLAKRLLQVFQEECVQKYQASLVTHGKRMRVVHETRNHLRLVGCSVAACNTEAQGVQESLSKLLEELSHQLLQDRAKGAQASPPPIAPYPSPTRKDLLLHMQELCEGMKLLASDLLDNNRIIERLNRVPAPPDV
The conditions noted are these: at 1 µM.

For test [2], the target named is T2, Serine/threonine-protein kinase Nek1 (Homo sapiens) (UniProt Q96PY6).
T2 sequence (whole entry): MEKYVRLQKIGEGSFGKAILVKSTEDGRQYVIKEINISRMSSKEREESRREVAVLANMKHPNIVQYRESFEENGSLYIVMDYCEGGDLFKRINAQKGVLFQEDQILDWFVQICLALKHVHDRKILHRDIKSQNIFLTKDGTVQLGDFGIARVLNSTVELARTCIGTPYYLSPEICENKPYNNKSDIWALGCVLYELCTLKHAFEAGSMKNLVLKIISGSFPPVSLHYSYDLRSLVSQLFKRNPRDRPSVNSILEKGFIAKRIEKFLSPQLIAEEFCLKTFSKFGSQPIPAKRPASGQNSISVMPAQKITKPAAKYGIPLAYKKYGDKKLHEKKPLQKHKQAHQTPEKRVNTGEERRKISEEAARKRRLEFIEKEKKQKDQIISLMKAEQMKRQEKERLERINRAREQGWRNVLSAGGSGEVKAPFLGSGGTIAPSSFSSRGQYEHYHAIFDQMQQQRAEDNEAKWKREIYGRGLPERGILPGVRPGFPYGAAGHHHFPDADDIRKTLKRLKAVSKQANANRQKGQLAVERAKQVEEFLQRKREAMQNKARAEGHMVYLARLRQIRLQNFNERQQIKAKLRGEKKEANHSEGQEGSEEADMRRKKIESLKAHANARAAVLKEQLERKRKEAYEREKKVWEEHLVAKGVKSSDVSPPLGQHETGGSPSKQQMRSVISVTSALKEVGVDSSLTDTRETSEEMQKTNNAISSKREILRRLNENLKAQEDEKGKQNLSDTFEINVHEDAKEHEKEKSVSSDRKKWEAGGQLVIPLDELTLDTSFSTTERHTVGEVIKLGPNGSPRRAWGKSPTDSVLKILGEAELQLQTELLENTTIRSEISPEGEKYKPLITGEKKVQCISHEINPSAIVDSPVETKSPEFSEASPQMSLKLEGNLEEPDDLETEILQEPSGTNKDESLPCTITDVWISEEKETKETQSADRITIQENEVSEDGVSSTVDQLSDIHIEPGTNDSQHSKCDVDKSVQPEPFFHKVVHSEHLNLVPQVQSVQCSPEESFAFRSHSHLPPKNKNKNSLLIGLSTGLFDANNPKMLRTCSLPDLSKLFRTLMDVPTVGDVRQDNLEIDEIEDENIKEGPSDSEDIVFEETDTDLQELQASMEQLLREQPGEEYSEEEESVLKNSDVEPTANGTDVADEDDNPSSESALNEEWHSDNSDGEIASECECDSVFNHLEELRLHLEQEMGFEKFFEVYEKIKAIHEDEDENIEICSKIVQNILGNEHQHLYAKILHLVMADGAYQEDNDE
The conditions noted are these: at 0.1 µM.

The target of test [3] is T2, Serine/threonine-protein kinase Nek1 (Homo sapiens). The conditions noted are these: at 1 µM.
Test [4] deals with T3, Serine/threonine-protein kinase Nek2 (Homo sapiens) (UniProt P51955).
T3 sequence (whole entry): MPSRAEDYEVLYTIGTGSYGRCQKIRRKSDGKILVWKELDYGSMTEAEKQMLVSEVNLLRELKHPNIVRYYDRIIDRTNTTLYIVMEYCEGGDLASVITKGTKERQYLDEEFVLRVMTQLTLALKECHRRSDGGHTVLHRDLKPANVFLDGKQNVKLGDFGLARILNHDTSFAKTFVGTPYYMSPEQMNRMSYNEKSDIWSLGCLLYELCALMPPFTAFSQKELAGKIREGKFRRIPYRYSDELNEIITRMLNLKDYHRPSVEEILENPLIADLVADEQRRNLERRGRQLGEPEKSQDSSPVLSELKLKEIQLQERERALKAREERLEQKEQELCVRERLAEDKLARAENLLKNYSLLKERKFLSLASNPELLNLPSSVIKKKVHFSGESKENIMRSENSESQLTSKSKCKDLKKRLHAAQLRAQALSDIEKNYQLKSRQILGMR
The conditions noted are these: at 0.1 µM.

The target of test [5] is T3, Serine/threonine-protein kinase Nek2 (Homo sapiens). The conditions noted are these: at 1 µM.
Test [6] deals with Serine/threonine-protein kinase Nek6 (Homo sapiens) (UniProt Q9HC98). Particulars: at 0.1 µM.
Test [7] shares this target. Particulars: at 1 µM.
Test [8] deals with Serine/threonine-protein kinase Nek7 (Homo sapiens) (UniProt Q8TDX7). The conditions noted are these: at 0.1 µM.
Test [9] has the same target. Particulars: at 1 µM.
The target of test [10] is T4, Serine/threonine-protein kinase Nek9 (Homo sapiens) (UniProt Q8TD19).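 Also: reported value is the mean percent inhibition of NEK9.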
T4 sequence (whole entry): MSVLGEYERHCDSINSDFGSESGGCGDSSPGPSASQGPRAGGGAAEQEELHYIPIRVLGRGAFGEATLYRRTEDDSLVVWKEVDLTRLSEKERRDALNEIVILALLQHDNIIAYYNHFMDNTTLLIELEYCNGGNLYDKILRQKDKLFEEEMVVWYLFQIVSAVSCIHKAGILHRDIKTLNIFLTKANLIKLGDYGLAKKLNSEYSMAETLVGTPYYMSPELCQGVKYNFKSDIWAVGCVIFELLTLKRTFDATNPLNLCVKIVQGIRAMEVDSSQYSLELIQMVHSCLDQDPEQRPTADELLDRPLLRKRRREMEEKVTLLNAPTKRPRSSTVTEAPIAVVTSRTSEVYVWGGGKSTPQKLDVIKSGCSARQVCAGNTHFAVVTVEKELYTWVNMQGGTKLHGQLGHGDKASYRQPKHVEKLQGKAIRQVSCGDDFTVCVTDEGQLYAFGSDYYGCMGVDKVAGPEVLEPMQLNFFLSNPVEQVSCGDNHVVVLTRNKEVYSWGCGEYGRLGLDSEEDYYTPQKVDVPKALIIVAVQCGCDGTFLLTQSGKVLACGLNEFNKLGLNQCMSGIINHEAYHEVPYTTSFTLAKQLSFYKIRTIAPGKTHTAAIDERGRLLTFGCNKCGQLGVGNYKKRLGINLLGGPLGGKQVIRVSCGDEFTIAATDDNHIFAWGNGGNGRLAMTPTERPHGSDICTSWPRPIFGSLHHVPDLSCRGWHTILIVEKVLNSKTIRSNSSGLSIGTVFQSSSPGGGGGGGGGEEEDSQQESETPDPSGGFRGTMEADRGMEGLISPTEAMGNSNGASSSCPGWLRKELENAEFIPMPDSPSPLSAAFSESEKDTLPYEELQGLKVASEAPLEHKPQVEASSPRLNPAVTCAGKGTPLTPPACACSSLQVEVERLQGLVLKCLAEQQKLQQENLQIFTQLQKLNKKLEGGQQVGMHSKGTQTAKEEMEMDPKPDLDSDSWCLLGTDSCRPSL
Particulars: at 0.1 µM.

Serine/threonine-protein kinase Nek6 (Homo sapiens), sequence (Q9HC98 whole entry): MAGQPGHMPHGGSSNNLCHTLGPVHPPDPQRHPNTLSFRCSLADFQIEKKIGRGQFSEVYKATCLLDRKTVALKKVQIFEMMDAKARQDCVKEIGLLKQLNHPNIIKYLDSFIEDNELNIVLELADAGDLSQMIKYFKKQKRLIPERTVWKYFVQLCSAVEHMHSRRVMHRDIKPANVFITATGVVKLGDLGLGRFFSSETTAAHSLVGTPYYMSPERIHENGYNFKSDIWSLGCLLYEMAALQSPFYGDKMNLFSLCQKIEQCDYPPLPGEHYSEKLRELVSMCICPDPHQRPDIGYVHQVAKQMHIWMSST
Serine/threonine-protein kinase Nek7 (Homo sapiens), sequence (Q8TDX7 whole entry, looked up): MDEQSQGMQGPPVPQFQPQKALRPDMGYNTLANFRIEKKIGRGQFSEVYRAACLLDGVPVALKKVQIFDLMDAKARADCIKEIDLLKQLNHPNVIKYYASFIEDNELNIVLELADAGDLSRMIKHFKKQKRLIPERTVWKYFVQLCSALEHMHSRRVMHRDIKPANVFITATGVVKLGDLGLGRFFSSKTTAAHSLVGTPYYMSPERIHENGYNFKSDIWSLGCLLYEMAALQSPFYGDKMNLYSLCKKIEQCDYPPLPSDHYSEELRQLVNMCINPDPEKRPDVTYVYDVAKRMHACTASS

One may read the inhibition as the change of the read-out against control, counted positive when it falls. `Cc1ccc(C(=O)NC2CCCCC2)cc1-c1ccc(C(=O)NCC2CC2)cc1`: the inhibition in test [1] came out at 0.57%; in test [2] it was 1.91%; in test [3] it was 1.48%; in test [4], 3.04%; in [5], 3.36%; in test [6], 3.51%. Further, the inhibition was -2.96% in test [7], 4.39% in test [8], 3.76% in test [9] and -0.48% in test [10].
For the molecule `CC1=C(C(=O)Nc2ccc3[nH]ncc3c2)C(c2ccc3ccccc3c2)CC(=O)N1` (stereo not given), the inhibition in [1] is 3.81%; in test [2], 1.66%; in [3], 2.46%; in [4], 2.88%; in [5], 2.9%; in test [6] it was -0.05%. Further, the inhibition in [7] turned out to be 2.48%; in [8], 0.42%; in [9], 1.79%; in test [10], 3.14%.
Turning to `CC(C)=Cc1cccc2c1/C(=N/Nc1ccc(S(N)(=O)=O)cc1)C(=O)N2`, the inhibition in [1] is 21.9%; in test [2] it was 0.48%; in test [3] it was 2.3%; in [4] it was -1.83%; in test [5], -0.31%; in [6], 1.86%. Also, the inhibition in test [7] was 0.97%; in test [8] it was -1.18%; in [9] it was -0.48%; in test [10], 4.67%.
In the case of `COC(=O)Nc1nc2cc(Oc3cccc(NC(=O)Nc4cc(C(F)(F)F)ccc4F)c3)ccc2[nH]1`, the inhibition in [1] is 0.25%; in [2], -0.22%; in test [3], 2.32%; in test [4], 0.79%; in [5], 0.72%; in [6], 1.5%. Besides, the inhibition in test [7] was 0.11%; in test [8] it was 2.69%; in test [9], 1.59%; in test [10] it was -4.74%.
As for `COc1ccc2cc(-c3c(-c4ccncc4)nc(-c4ccc([S+](C)[O-])cc4)n3C)ccc2c1` (stereo not given), the inhibition was 4.64% in test [1]; 1.1% in [2]; 1.54% in test [3]; 3.66% in test [4]; 3.14% in test [5]; 0.57% in [6]. Further, the inhibition in [7] was -1.38%; in test [8], 2.77%; in test [9], 2.17%; in test [10], 7.56%.
Regarding `CCCN1CCC=C(c2ccc(Nc3nc(Nc4ccccc4C(N)=O)c4cc[nH]c4n3)c(C)c2)C1`, the inhibition was 10.3% in [1]; 3.93% in test [2]; 8.78% in [3]; 6.91% in test [4]; 7.52% in test [5]; 0.8% in test [6]. Moreover, the inhibition turned out to be 5.18% in [7], 4.64% in [8], 14% in test [9] and 7.78% in test [10].
For the molecule `CCn1c(-c2nonc2N)nc2ccncc21`, the inhibition in test [1] worked out at 0.86%; in [2] it was 1.01%; in test [3] it was 0.07%; in test [4], 2.29%; in [5], 1.09%; in test [6] it was 2.53%. Further, the inhibition in test [7] was -2.93%; in test [8], 3.2%; in [9], 2.01%; in test [10], 0.35%.
Regarding `NS(=O)(=O)c1ccc(N/N=C2\C(=O)Nc3ccc(C(=O)NCCc4c[nH]cn4)cc32)cc1`, the inhibition in test [1] was 19%; in test [2], 2.19%; in test [3], -1.06%; in test [4] it was 5.57%; in [5], 5.42%; in test [6], 3.45%. Moreover, the inhibition in test [7] stood at 1.65%; in [8] it was 4.83%; in [9], 7.05%; in test [10], 10.2%.
